The record followed here is PubChem BioAssay.

One may read the viability as a read-out of living cells in per cent, often relative to untreated cells.

Active and inactive are the calls of the source.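 Rule for the calls: active = normalized viability below 100% at a tested concentration; inactive = the rest.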

The nature of the first experiment: drug combination growth inhibition, ovarian cancer – cell-based, oncology-focused library, rucaparib conditional, profiling panel (AID 1508598). To be noted: patient-derived ovarian cancer cells, CellTiter-Glo viability, 144 h; at 1.25 µM; OCI-P5x cells; with rucaparib 20 µM; active compounds read low; 100% = cells with rucaparib alone.
Take `CC(C)[C@@]12O[C@@H]1[C@@H]1O[C@]13[C@]1(O[C@@H]1C[C@@H]1C4=C(CC[C@@]13C)C(=O)OC4)[C@@H]2O`: the viability is 9.34% (active).

As for `C/C(=C\c1csc(C)n1)[C@H]1C[C@@H]2O[C@]2(C)CCC[C@H](C)[C@H](O)[C@@H](C)C(=O)C(C)(C)[C@H](O)CC(=O)O1`, the viability is 39.6% (active).

Take `C/C(=C\c1csc(C)n1)[C@H]1C[C@@H]2O[C@@H]2CCC[C@H](C)[C@H](O)[C@@H](C)C(=O)C(C)(C)[C@H](O)CC(=O)O1`: the viability is 46.3% (active).

The same experiment, now with this note: patient-derived ovarian cancer cells, CellTiter-Glo viability, 144 h; at 1.25 µM; OCI-P5x cells; without rucaparib; active compounds read low.
In the case of `CC(C)[C@@]12O[C@@H]1[C@@H]1O[C@]13[C@]1(O[C@@H]1C[C@@H]1C4=C(CC[C@@]13C)C(=O)OC4)[C@@H]2O`, the viability was 8.5% (active).

`C/C(=C\c1csc(C)n1)[C@H]1C[C@@H]2O[C@]2(C)CCC[C@H](C)[C@H](O)[C@@H](C)C(=O)C(C)(C)[C@H](O)CC(=O)O1`: the viability was 16.1% (active).

As for `C/C(=C\c1csc(C)n1)[C@H]1C[C@@H]2O[C@@H]2CCC[C@H](C)[C@H](O)[C@@H](C)C(=O)C(C)(C)[C@H](O)CC(=O)O1`, the viability is 14.6% (active).

The same experiment, now with this note: patient-derived ovarian cancer cells, CellTiter-Glo viability, 144 h; at 5 µM; OCI-C5x cells; with rucaparib 10 µM; active compounds read low; 100% = cells with rucaparib alone.
Turning to `CC(C)[C@@]12O[C@@H]1[C@@H]1O[C@]13[C@]1(O[C@@H]1C[C@@H]1C4=C(CC[C@@]13C)C(=O)OC4)[C@@H]2O`, the viability is 9.2% (active).

Turning to `C/C(=C\c1csc(C)n1)[C@H]1C[C@@H]2O[C@]2(C)CCC[C@H](C)[C@H](O)[C@@H](C)C(=O)C(C)(C)[C@H](O)CC(=O)O1`, the viability is 45.4% (active).

Regarding `C/C(=C\c1csc(C)n1)[C@H]1C[C@@H]2O[C@@H]2CCC[C@H](C)[C@H](O)[C@@H](C)C(=O)C(C)(C)[C@H](O)CC(=O)O1`, the viability is 52.3% (active).

The same experiment, now with this note: patient-derived ovarian cancer cells, CellTiter-Glo viability, 144 h; at 5 µM; OCI-C5x cells; without rucaparib; active compounds read low.
`CC(C)[C@@]12O[C@@H]1[C@@H]1O[C@]13[C@]1(O[C@@H]1C[C@@H]1C4=C(CC[C@@]13C)C(=O)OC4)[C@@H]2O`: the viability was 8.72% (active).

As to `C/C(=C\c1csc(C)n1)[C@H]1C[C@@H]2O[C@]2(C)CCC[C@H](C)[C@H](O)[C@@H](C)C(=O)C(C)(C)[C@H](O)CC(=O)O1`, the viability is 40.3% (active).

As to `C/C(=C\c1csc(C)n1)[C@H]1C[C@@H]2O[C@@H]2CCC[C@H](C)[C@H](O)[C@@H](C)C(=O)C(C)(C)[C@H](O)CC(=O)O1`, the viability is 41.6% (active).

Staying with this experiment, now noted: patient-derived ovarian cancer cells, CellTiter-Glo viability, 144 h; at 5 µM; OCI-P5x cells; with rucaparib 20 µM; active compounds read low; 100% = cells with rucaparib alone.
Regarding `CC(C)[C@@]12O[C@@H]1[C@@H]1O[C@]13[C@]1(O[C@@H]1C[C@@H]1C4=C(CC[C@@]13C)C(=O)OC4)[C@@H]2O`, the viability was 10.3% (active).

As for `C/C(=C\c1csc(C)n1)[C@H]1C[C@@H]2O[C@]2(C)CCC[C@H](C)[C@H](O)[C@@H](C)C(=O)C(C)(C)[C@H](O)CC(=O)O1`, the viability was 43.9% (active).

Regarding `C/C(=C\c1csc(C)n1)[C@H]1C[C@@H]2O[C@@H]2CCC[C@H](C)[C@H](O)[C@@H](C)C(=O)C(C)(C)[C@H](O)CC(=O)O1`, the viability is 43.6% (active).

The experiment is the same for the next values; noted with them: patient-derived ovarian cancer cells, CellTiter-Glo viability, 144 h; at 5 µM; OCI-P5x cells; without rucaparib; active compounds read low.
On to `CC(C)[C@@]12O[C@@H]1[C@@H]1O[C@]13[C@]1(O[C@@H]1C[C@@H]1C4=C(CC[C@@]13C)C(=O)OC4)[C@@H]2O`, for which the viability was 6.87% (active).

With `C/C(=C\c1csc(C)n1)[C@H]1C[C@@H]2O[C@]2(C)CCC[C@H](C)[C@H](O)[C@@H](C)C(=O)C(C)(C)[C@H](O)CC(=O)O1`, the viability is 15.4% (active).

Regarding `C/C(=C\c1csc(C)n1)[C@H]1C[C@@H]2O[C@@H]2CCC[C@H](C)[C@H](O)[C@@H](C)C(=O)C(C)(C)[C@H](O)CC(=O)O1`, the viability was 17.3% (active).
